A short description of test [1]: compounds binding Alexa647 anti-His antibody – biochemical, small-molecule microarray, 635 nm fluorescence, artefact control for SMM control protein annotation, primary screen (AID 1128).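 Note: score merges feature fluorescence with signal-to-noise for each printed compound spot.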 The settings on record: higher = more signal.
Test [2] deals with Human papillomavirus type 1a E7 protein (residues 1-88). As to the kind of experiment: HPV1a E7 small-molecule binders, primary screen, biochemical, small-molecule microarray, residues 1-88, 635 nm (AID 1129). Conditions: small-molecule microarray binding, fluorescence 635 nm; higher = more signal.
Test [3] deals with Focal adhesion kinase 1 (Homo sapiens) (UniProt Q05397). As to the kind of experiment: PTK2 protein binding on printed compound slides – biochemical, small-molecule microarray, 635/667 nm fluorescence, BSA, DTT, primary screen (AID 1130).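 Note: composite of spot emission at 667 nm and signal to noise over triplicate slides.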 Conditions: 635 nm fluorescence, higher = more signal.
Chain of Focal adhesion kinase 1 (Homo sapiens) (Q05397 whole entry, looked up): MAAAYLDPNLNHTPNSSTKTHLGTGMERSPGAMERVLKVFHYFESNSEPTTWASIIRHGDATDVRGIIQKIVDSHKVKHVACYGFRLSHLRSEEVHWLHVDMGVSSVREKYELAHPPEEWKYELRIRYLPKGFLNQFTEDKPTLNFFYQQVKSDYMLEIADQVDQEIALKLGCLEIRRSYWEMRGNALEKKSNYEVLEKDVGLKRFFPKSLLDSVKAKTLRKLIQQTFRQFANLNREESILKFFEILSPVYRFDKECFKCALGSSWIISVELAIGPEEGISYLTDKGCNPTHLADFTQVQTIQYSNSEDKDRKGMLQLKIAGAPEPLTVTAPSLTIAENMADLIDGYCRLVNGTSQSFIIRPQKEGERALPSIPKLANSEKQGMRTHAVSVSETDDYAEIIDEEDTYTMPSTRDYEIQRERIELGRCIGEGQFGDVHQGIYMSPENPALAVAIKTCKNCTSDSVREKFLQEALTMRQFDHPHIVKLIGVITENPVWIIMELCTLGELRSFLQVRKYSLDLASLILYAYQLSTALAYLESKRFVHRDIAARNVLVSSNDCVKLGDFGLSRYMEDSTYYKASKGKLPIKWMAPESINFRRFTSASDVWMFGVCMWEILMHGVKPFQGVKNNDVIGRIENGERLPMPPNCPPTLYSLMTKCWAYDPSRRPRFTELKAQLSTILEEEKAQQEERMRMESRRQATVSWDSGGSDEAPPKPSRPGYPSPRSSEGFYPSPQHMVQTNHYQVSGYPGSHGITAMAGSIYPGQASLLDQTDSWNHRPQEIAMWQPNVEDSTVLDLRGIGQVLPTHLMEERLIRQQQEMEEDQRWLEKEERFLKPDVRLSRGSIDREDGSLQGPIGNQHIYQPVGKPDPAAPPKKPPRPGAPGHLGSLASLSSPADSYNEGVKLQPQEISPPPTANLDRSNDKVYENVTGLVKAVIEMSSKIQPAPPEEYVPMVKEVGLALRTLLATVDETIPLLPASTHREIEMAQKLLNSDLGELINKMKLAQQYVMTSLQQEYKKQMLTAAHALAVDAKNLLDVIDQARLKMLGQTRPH
For test [4], the system named is Fibrinogen (Alexa647-labelled). As to the kind of experiment: Alexa647-fibrinogen binding to printed small molecules – biochemical, small-molecule microarray, 635/667 nm fluorescence, artefact control for SMM control-protein annotation, profiling panel (AID 1131).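 Note: z-score merges 667 nm fluorescence with per-spot signal-to-noise over triplicate slides.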 Conditions: fibrinogen-A647 binding fluorescence, higher = more signal.
Test [5] has as its target Follistatin (Homo sapiens) (UniProt P19883). As to the kind of experiment: FST protein binding to printed compounds – biochemical, small-molecule microarray, 635/667 nm fluorescence, primary screen (AID 1132). The settings on record: 635 nm fluorescence, higher = more signal.
Test [6] has as its target Fibroblast growth factor 2 (Homo sapiens) (UniProt P09038). As to the kind of experiment: basic fibroblast growth factor binding to printed compounds – biochemical, small-molecule microarray, 635/667 nm fluorescence, primary screen (AID 1133). The settings on record: FGF2, fluorescence 635/667, higher = more signal.
The nature of test [7]: JC-1 mitochondrial potential readout, lung cancer cells – cell-based, A549, JC-1 fluorescence, basal, 24 h, 100 nL, profiling panel (AID 1138).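 Note: A549 lung adenocarcinoma cells under basal conditions with no added stimulus; test concentration not given here.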 The settings on record: higher = more signal.
Another test concerns Lefty1. As to the kind of experiment: Lefty1 protein binding to printed compounds – biochemical, small-molecule microarray, 635/667 nm fluorescence, primary screen (AID 1139). Conditions: fluorescence 635/667, higher = more signal.
For test [8], the system named is wheat germ agglutinin (Triticum aestivum), Alexa647-labelled. As to the kind of experiment: Alexa647-WGA lectin binding to printed small molecules – biochemical, small-molecule microarray, 635/667 nm fluorescence, artefact control for SMM control-protein annotation, profiling panel (AID 1140).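 Note: score merges 667 nm feature emission with signal to noise over triplicate slides.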 Conditions: WGA-A647 binding, 635 nm fluorescence, higher = more signal.

Test [9] deals with Luciferin 4-monooxygenase (Photinus pyralis) (UniProt P08659). As to the kind of experiment: inhibition of purified Photinus pyralis luciferase – biochemical, luminescence, purified enzyme, 2006 set, primary screen (AID 1141).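 Note: cell-free assay with purified firefly luciferase at 100 ng per well in PBS; test concentration not given here.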 Conditions: purified firefly luciferase, SteadyGlo luminescence, 30 min; higher = more signal, called active from +8 up or from −8 down.
Chain of Luciferin 4-monooxygenase (Photinus pyralis) (P08659 whole entry, looked up): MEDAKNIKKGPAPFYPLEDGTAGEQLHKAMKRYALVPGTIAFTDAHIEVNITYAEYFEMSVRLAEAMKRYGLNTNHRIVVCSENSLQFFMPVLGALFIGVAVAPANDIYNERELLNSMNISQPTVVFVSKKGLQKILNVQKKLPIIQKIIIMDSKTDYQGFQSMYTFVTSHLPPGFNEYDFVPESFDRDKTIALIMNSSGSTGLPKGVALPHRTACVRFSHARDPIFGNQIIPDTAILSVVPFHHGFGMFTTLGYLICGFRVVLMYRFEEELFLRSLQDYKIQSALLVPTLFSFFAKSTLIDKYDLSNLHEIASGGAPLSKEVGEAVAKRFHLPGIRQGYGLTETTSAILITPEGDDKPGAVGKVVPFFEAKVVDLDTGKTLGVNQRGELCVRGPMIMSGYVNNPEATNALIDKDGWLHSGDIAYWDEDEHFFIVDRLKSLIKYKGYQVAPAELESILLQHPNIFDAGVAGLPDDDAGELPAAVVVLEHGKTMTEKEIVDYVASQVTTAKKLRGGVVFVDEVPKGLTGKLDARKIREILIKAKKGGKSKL

Calls of active or inactive are those of the source.

Chain of Follistatin (Homo sapiens) (P19883 whole entry, looked up): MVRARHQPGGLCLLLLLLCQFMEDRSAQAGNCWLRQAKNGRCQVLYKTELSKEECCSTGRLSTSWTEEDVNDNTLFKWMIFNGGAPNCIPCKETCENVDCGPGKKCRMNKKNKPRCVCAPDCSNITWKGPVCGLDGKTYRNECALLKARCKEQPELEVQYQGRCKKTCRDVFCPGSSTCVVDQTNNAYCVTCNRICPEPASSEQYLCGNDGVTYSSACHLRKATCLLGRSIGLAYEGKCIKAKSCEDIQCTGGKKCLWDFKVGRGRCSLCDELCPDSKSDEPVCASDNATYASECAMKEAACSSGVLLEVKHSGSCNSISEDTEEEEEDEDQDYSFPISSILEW
Chain of Fibroblast growth factor 2 (Homo sapiens) (P09038 whole entry, looked up): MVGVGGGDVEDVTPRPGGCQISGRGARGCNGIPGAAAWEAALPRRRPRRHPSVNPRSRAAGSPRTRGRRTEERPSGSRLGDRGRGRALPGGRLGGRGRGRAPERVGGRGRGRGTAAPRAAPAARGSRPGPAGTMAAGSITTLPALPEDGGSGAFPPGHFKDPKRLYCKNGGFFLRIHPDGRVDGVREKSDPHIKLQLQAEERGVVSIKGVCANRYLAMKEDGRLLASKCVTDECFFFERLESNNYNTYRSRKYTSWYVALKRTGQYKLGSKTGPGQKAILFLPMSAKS

As to `[N-]=[N+]=Nc1ccccc1[C@H]1OC(c2ccc(OCCCO)cc2)=N[C@@]1(Cc1ccccc1)C(=O)N1CCOCC1`, the composite z-score turned out to be 2.22 in test [1]; 1.21 in test [2]; 0.68 in test [3]; 0.974 in test [4]; 1.38 in [5]; 1.66 in test [6]. The composite z-score worked out at 0.511 in the test on Lefty1 and 1.09 in [8]. For the same compound, the figures for the z-score in test [7] and in [9] were -0.254 and -5.58 (inactive), respectively.

Take `C=CCNC(=O)[C@@H]1[C@H]2C(=O)O[C@H](c3ccccc3)[C@H](c3ccccc3)N2[C@H](c2ccc(OCCO)cc2)[C@@]12C(=O)N(C(=O)OCCOC)c1ccc(C#CCC(C(=O)OC)C(=O)OC)cc12`: the composite z-score is 1.67 in test [1]; 1.16 in [2]; 1.31 in [3]; 0.603 in [4]; 1.24 in test [5]; 1.48 in [6]. In addition, the figures for the composite z-score (in the test with Lefty1; in [8]) were 0.991 and 1.05, respectively. Further, the results for the z-score in test [7] and in [9] were -1.18 and -0.262 (inactive), respectively.

Consider `CO[C@H]1O[C@H](CO)[C@@H](OC(=O)Nc2ccccc2)[C@@H]2OC(=O)[C@@H](Cc3ccc4ccccc4c3)C/C=C/C[C@H](Cc3ccc4ccccc4c3)C(=O)O[C@@H]12`, for which the composite z-score came to 0.79 in [1]; 1.2 in [2]; 1.12 in [3]; 0.768 in test [4]; 0.935 in [5]; 0.477 in test [6]. Further, the composite z-score is 0.698 with Lefty1 and 0.807 in test [8]. The z-score was 0.461 in test [7] and -1.97 (inactive) in test [9].

In the case of `O=C(CS)NCCCCCNC(=O)[C@@H]1C[C@@H]2C(=O)NCC(=O)N2[C@@H]1c1ccc(O)cc1`, the composite z-score is 1.79 in [1]; 0.443 in test [2]; 0.393 in test [3]; -0.135 in test [4]; 1.18 in test [5]; 1.24 in [6]. Further, the composite z-score was 0.269 in the test with Lefty1 and -0.855 in test [8]. Moreover, the z-score in test [7] is -0.977; in [9], -1.24 (inactive).

Take `COCCCNC(=O)[C@]1(Cc2ccccc2)N=C(c2ccc(OCCCO)cc2)O[C@@H]1c1ccccc1CN=[N+]=[N-]`: the composite z-score in [1] worked out at 2.51; in [2], 1.14; in test [3] it was 0.802; in test [4] it was 0.957; in test [5], 1.31; in [6] it was 1.46. Also, the results for the composite z-score (with Lefty1; in test [8]) were -0.0031 and 0.963, respectively. Further, the z-score is 1.16 in test [7] and -0.932 (inactive) in [9].

Take `CCCCC(=C=CC[C@H](O)c1cccc(OCCO)c1)C[C@H](O)c1ccccn1`: the composite z-score in test [1] is 0.536; in [2], -0.0708; in [3] it was -0.0538; in test [4], 0.538; in test [5], 0.346; in test [6], 0.257. Besides, the values for the composite z-score (in the test with Lefty1; in [8]) were 0.38 and 0.0704, respectively. For the same compound, the z-score in test [7] is 0.782; in test [9] it was -0.167 (inactive).

As for `COc1cc(CO)cc(I)c1O[C@H]1C=C(C(=O)NCCO)C[C@@H](NC[C@@H]2CCCO2)[C@@H]1O`, the composite z-score in [1] was found to be 0.296; in test [2], 0.63; in [3], 0.106; in [4], 0.346; in test [5], 0.323; in test [6], 0.599. Also, the figures for the composite z-score (in the test on Lefty1; in test [8]) were 0.831 and 0.483, respectively. The z-score was 0.452 in test [7] and 0.758 (inactive) in test [9].

`CCOC(=O)C[C@H]1[C@H](OC(=O)c2ccc(C(=O)c3ccccc3)cc2)[C@@H](NC(=O)c2ccccc2)c2cc(OCCCO)ccc2N1C(=O)c1ccccc1`: the composite z-score came to 0.0654 in test [1]; 0.321 in test [2]; 0.775 in [3]; 0.704 in test [4]; 0.64 in test [5]; 0.752 in test [6]. For the same compound, the composite z-score in the test on Lefty1 was determined as 0.802; in test [8], 0.405. The z-score in test [7] is 0.697; in test [9] it was 0.685 (inactive).

`COc1ccc([Si](C)(C)[C@@H]2[C@@H](CC(=O)N3Cc4ccccc4C[C@H]3CO)O[C@]3(C(=O)N(Cc4cccc(N5CCC5=O)c4)c4ccccc43)[C@H]2C)cc1`: the composite z-score in [1] is 0.887; in [2] it was 1.12; in test [3], 0.366; in test [4], 0.357; in [5], 1.22; in test [6], 1.01. Besides, the composite z-score with Lefty1 was 1.02; in test [8] it was 0.696. For the same compound, the z-score in test [7] is -0.256; in [9], -0.106 (inactive).

`CC(C)[Si](C#CCCCC#N)(O[C@H](c1ccccc1)c1cn(Cc2cccc(Cl)c2)nn1)C(C)C`: the composite z-score in [1] is 0.822; in [2], 0.953; in test [3], -0.213; in test [4], 0.902; in test [5], 1.13; in test [6], 0.955. The composite z-score amounted to 0.764 in the test with Lefty1 and 0.276 in [8]. The z-score in test [7] was 5.27; in test [9], -0.513 (inactive).

As to `C[C@H]1C2[C@H](Cc3ccccc3)NC(=O)[C@]23C(=O)NCC(=O)N2CCC[C@H]2C(=O)NC/C=C/CCC/C=C/C3[C@@H]2O[C@]12C` (stereo not given in full), the composite z-score is 0.295 in [1]; -1.28 in test [2]; -0.502 in [3]; -0.489 in [4]; -0.0491 in test [5]; -0.0881 in test [6]. For the same compound, the results for the composite z-score (with Lefty1; in [8]) were -0.0374 and -0.704, respectively. For the same compound, the values for the z-score in test [7] and in test [9] were -0.979 and -0.44 (inactive), respectively.

Take `CC(c1ccccc1)C(O)C1C=CC2C(=O)N(C)C(=O)C2N1NC(=O)OC(C)(C)C` (stereo not given): the composite z-score is 0.79 in test [1]; 1.21 in test [2]; 0.235 in test [3]; 1.03 in test [4]; 0.696 in test [5]; 0.0621 in test [6]. In addition, the figures for the composite z-score (with Lefty1; in test [8]) were -0.271 and 0.939, respectively. Further, the results for the z-score in test [7] and in test [9] were -0.422 and -0.934 (inactive), respectively.

Consider `CCOC(=O)C[C@H]1[C@H](OC(=O)c2ccc(C(=O)c3ccccc3)cc2)[C@@H](NC(=O)Cc2ccc(OC)cc2)c2cc(OCCCO)ccc2N1C(=O)c1ccc2ccccc2n1`, for which the composite z-score in test [1] was 0.325; in [2] it was 0.727; in test [3], -0.314; in [4], 0.858; in test [5], 0.513; in test [6], 0.312. Moreover, the composite z-score with Lefty1 is 0.735; in test [8], -0.028. Moreover, the z-score is 0.842 in test [7] and -0.849 (inactive) in [9].

These data come from PubChem BioAssay.
